According to the supplement of paper PMC8728848:
Many of the other results were omitted from the sample, so the strongest signals are more common in it than they were.

What was measured:
Assay in all cases: glycan array binding signal (z-score within array); higher = stronger binding
Conditions in all cases: glycan notation: IUPAC condensed, linker removed
[1] = molecular target: Fuc(a1-2)Gal(b1-3)GlcNAc(b1-2)Man(a1-3)[Fuc(a1-2)Gal(b1-3)GlcNAc(b1-2)Man(a1-6)]Man(b1-4)GlcNAc(b1-4)GlcNAc
In short: (§1)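 The binding signal is a Z-score computed within each array and averaged over linkers. Arrays of the same protein sequence at different concentrations or buffers were also averaged together. Data originate from 3228 arrays in the Consortium for Functional Glycomics database, kept only where the protein sequence was available.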

[2] = molecular target: Fuc(a1-2)Gal(b1-3)[Fuc(a1-4)]GlcNAc
In short: as §1

[3] = molecular target: Fuc(a1-2)Gal(b1-4)GlcNAc(b1-2)Man
In short: as §1

[4] = molecular target: Fuc(a1-2)Gal(b1-4)[Fuc(a1-3)]GlcNAc(b1-3)[Neu5Ac(a2-6)Gal(b1-4)GlcNAc(b1-6)]Gal(b1-4)Glc
In short: as §1

[5] = molecular target: Fuc(a1-3)[Gal(b1-4)]GlcNAc(b1-3)GalNAc
In short: as §1

[6] = molecular target: Fuc(a1-3)[Gal3S(b1-4)]GlcNAc6S
In short: as §1

Gal(a1-3)Gal(b1-3)GlcNAc = molecular target: Gal(a1-3)Gal(b1-3)GlcNAc
In short: as §1

[7] = molecular target: Gal(a1-3)Gal(b1-3)[Fuc(a1-4)]GlcNAc(b1-2)Man(a1-3)[Gal(a1-3)Gal(b1-3)[Fuc(a1-4)]GlcNAc(b1-2)Man(a1-6)]Man(b1-4)GlcNAc(b1-4)GlcNAc
In short: as §1

Gal(a1-3)GalNAc = molecular target: Gal(a1-3)GalNAc
In short: as §1

Gal(a1-4)Gal(b1-4)Glc = molecular target: Gal(a1-4)Gal(b1-4)Glc
In short: as §1

Gal(b1-3)Gal(b1-4)GlcNAc = molecular target: Gal(b1-3)Gal(b1-4)GlcNAc
In short: as §1

[8] = molecular target: Gal(b1-3)GlcNAc(b1-3)Gal(b1-4)[Fuc(a1-3)]GlcNAc(b1-6)[Gal(b1-3)GlcNAc(b1-3)]Gal(b1-4)Glc
In short: as §1

[9] = molecular target: Gal(b1-3)[Fuc(a1-4)]GlcNAc(b1-3)Gal(b1-3)[Fuc(a1-4)]GlcNAc
In short: as §1

[10] = molecular target: Gal(b1-4)GlcNAc(b1-2)Man(a1-6)[GlcNAc(b1-2)Man(a1-3)]Man(b1-4)GlcNAc(b1-4)GlcNAc
In short: as §1

[11] = molecular target: Gal(b1-4)GlcNAc(b1-3)Gal(b1-4)GlcNAc
In short: as §1

[12] = molecular target: Gal(b1-4)GlcNAc(b1-3)Gal(b1-4)GlcNAc(b1-2)[Gal(b1-4)GlcNAc(b1-3)Gal(b1-4)GlcNAc(b1-6)]Man(a1-6)[Gal(b1-4)GlcNAc(b1-3)Gal(b1-4)GlcNAc(b1-2)Man(a1-3)]Man(b1-4)GlcNAc(b1-4)GlcNAc
In short: as §1

[13] = molecular target: Gal(b1-4)GlcNAc(b1-3)Gal(b1-4)GlcNAc(b1-2)[Gal(b1-4)GlcNAc(b1-3)Gal(b1-4)GlcNAc(b1-6)]Man(a1-6)[Gal(b1-4)GlcNAc(b1-3)Gal(b1-4)GlcNAc(b1-2)Man(a1-3)]Man(b1-4)GlcNAc(b1-4)[Fuc(a1-6)]GlcNAc
In short: as §1

[14] = molecular target: Gal(b1-4)GlcNAc(b1-3)Gal(b1-4)GlcNAc(b1-3)Gal(b1-4)GlcNAc(b1-2)Man(a1-3)[Gal(b1-4)GlcNAc(b1-3)Gal(b1-4)GlcNAc(b1-3)Gal(b1-4)GlcNAc(b1-2)Man(a1-6)]Man(b1-4)GlcNAc(b1-4)[Fuc(a1-6)]GlcNAc
In short: as §1

[15] = molecular target: Gal(b1-4)GlcNAc(b1-3)Gal(b1-4)GlcNAc(b1-3)Gal(b1-4)GlcNAc(b1-3)Gal(b1-4)GlcNAc(b1-3)Gal(b1-4)GlcNAc(b1-2)Man(a1-3)[Gal(b1-4)GlcNAc(b1-3)Gal(b1-4)GlcNAc(b1-3)Gal(b1-4)GlcNAc(b1-3)Gal(b1-4)GlcNAc(b1-3)Gal(b1-4)GlcNAc(b1-2)Man(a1-6)]Man(b1-4)GlcNAc(b1-4)GlcNAc
In short: as §1

[16] = molecular target: Gal(b1-4)GlcNAc(b1-3)Gal(b1-4)GlcNAc(b1-3)[Gal(b1-4)GlcNAc(b1-3)Gal(b1-4)GlcNAc(b1-6)]GalNAc
In short: as §1

[17] = molecular target: Gal(b1-4)GlcNAc(b1-3)[Fuc(a1-3)GlcNAc(b1-6)]Gal(b1-4)Glc
In short: as §1

[18] = molecular target: Gal(b1-4)GlcNAc(b1-6)[Gal(b1-3)]GalNAc
In short: as §1

Gal3S(b1-3)GlcNAc = molecular target: Gal3S(b1-3)GlcNAc
In short: as §1

[19] = molecular target: Gal3S(b1-3)[Fuc(a1-4)]GlcNAc
In short: as §1

[20] = molecular target: Gal3S(b1-4)[Fuc(a1-3)]Glc6S
In short: as §1

[21] = molecular target: Gal3S(b1-4)[Fuc(a1-3)]GlcNAc6S
In short: as §1

Gal3S6S(b1-4)GlcNAc6S = molecular target: Gal3S6S(b1-4)GlcNAc6S
In short: as §1

Gal6P(b1-4)GlcNAc = molecular target: Gal6P(b1-4)GlcNAc
In short: as §1

Gal6S(b1-3)GlcNAc6S = molecular target: Gal6S(b1-3)GlcNAc6S
In short: as §1

Gal6S(b1-4)Glc6S = molecular target: Gal6S(b1-4)Glc6S
In short: as §1

B1: EULS2 M2 (Oryza sativa) (protein)
chain: MVYCRANPNYAMTARNGAVVLAPANPKDEYQHWIKDMRWSTSIKDEEGYPAFALVNKATGQAIKHSLGQSHPVRLVPYNPEVMDESVLWTESRDVGNGFRCIRMVNNIYLNFDAFHGDKYHGGVRDGTDIVLWKLCEGDSQRWKIQPYYILEQKLISEEDLNSAVDHHHHHH
glycan array binding signal (z-score) [1]: 2.57
glycan array binding signal (z-score) [2]: 0.051
glycan array binding signal (z-score) [3]: -0.221
glycan array binding signal (z-score) [4]: -0.288
glycan array binding signal (z-score) [5]: -0.239
glycan array binding signal (z-score) [6]: 0.046
glycan array binding signal (z-score) (Gal(a1-3)Gal(b1-3)GlcNAc): 6.13
glycan array binding signal (z-score) [7]: 0.228
glycan array binding signal (z-score) (Gal(a1-3)GalNAc): -0.346
glycan array binding signal (z-score) (Gal(a1-4)Gal(b1-4)Glc): -0.552
glycan array binding signal (z-score) (Gal(b1-3)Gal(b1-4)GlcNAc): -0.911
glycan array binding signal (z-score) [8]: -0.897
glycan array binding signal (z-score) [9]: -0.418
glycan array binding signal (z-score) [10]: -0.086
glycan array binding signal (z-score) [11]: 0.298
glycan array binding signal (z-score) [12]: 1.3
glycan array binding signal (z-score) [13]: 0.142
glycan array binding signal (z-score) [14]: -0.152
glycan array binding signal (z-score) [15]: 2.79
glycan array binding signal (z-score) [16]: -0.129
glycan array binding signal (z-score) [17]: -0.485
glycan array binding signal (z-score) [18]: 0.142
glycan array binding signal (z-score) (Gal3S(b1-3)GlcNAc): -0.359
glycan array binding signal (z-score) [19]: -0.012
glycan array binding signal (z-score) [20]: 0.271
glycan array binding signal (z-score) [21]: 3.8
glycan array binding signal (z-score) (Gal3S6S(b1-4)GlcNAc6S): 13.3
glycan array binding signal (z-score) (Gal6P(b1-4)GlcNAc): -0.418
glycan array binding signal (z-score) (Gal6S(b1-3)GlcNAc6S): 4.18
glycan array binding signal (z-score) (Gal6S(b1-4)Glc6S): 4.74
